According to a collection of fitness landscapes (doi:10.1016/j.celrep.2020.107928):
In all, about 81,000 sequences were measured (“one-hybrid fitness for binding parS DNA”: median about -0.17, highest 2% from about 0.51 on). The sample holds the highest values, similar sequences and a random draw of the others, so the mix is not that of the screen.

B1: Caulobacter ParB omega fusion; a variant is named by its letters at X, in order, B8GW30 (parent)
chain: MESVVVGEPGMSEGRRGLGRGLSALLGEVDAAPAQAPGEQLGGSREAPIEILQRNPDQPRRTFREEDLEDLSNSIREKGVLQPILVRPSPDTAGEYQIVAGERAWRAAQRAGLKTVPIMVRELDDLAVLEIGIIENVQRADLNVLEEALSYKVLMEKFERTQENIAQTIGKSXSHVANXMRLLXLPDEVQSYLVSGELTAXHARAIAAAADPVALAKQIIEGGLSVRETEALARKAPNLSAGKSKGGRPPRVKDTDTQALESDLSSVLGLDVSIDHRGSTGTLTITYATLEQLDDLCNRLTRGI

Variants of: B1
Test: one-hybrid fitness for binding parS DNA (scaled: cognate 1, non-cognate 0); higher = stronger binding
Conditions: with parS DNA site
In short: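 In E. coli USO, a HIS3 reporter with its site placed 19 bp from the promoter was used to select Caulobacter ParB variants randomised at four specificity codons. Growth lasted 48 hours at 37°C on histidine-free M9 containing 0.1 mM IPTG and 5 mM 3-AT. Fitness was taken as the log change in variant-to-wild-type read ratio from Illumina sequencing of pre- and post-selection plasmids, rescaled between the non-cognate and cognate sites.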

Variant | one-hybrid fitness for binding parS DNA
PRHS | ≤ 0.2
MIYR | ≤ 0.2
VPKS | ≤ 0.2
TLQM | ≤ 0.2
RRMA | 0.809
DTMA | ≤ 0.2
RSMA | 0.576
RWMA | 0.287
RYMA | 0.553
AYMA | ≤ 0.2
RFMA | 0.504
RTMA | 0.582
SYMA | ≤ 0.2
NRMA | ≤ 0.2
DRMA | ≤ 0.2
NTMA | ≤ 0.2
NGLP | ≤ 0.2
DLGV | ≤ 0.2
QGYV | ≤ 0.2
HVLF | ≤ 0.2
IQVR | ≤ 0.2
RYHV | ≤ 0.2
WPYE | ≤ 0.2
RRPL | ≤ 0.2

Variant | one-hybrid fitness for binding parS DNA
ALDW | ≤ 0.2
VVHY | ≤ 0.2
RMMA | 0.643
RDMA | ≤ 0.2
RAMA | 0.565
RGMA | 0.283
RIMA | 0.6
RKMA | 0.54
DVGK | 0.252
PLIV | ≤ 0.2
KHAR | ≤ 0.2
MMTD | ≤ 0.2
HGPW | ≤ 0.2
CYVF | ≤ 0.2
NKSN | ≤ 0.2
THAA | ≤ 0.2
HRMC | 0.225
YECR | ≤ 0.2
PLHI | ≤ 0.2
EKSD | ≤ 0.2
KREK | ≤ 0.2
QAYP | ≤ 0.2
PIYC | ≤ 0.2
RLMA | 0.613

Variant | one-hybrid fitness for binding parS DNA
RPMA | ≤ 0.2
RNMA | 0.47
RCMA | 0.609
RHMA | 0.503
VSPG | ≤ 0.2
TMCY | ≤ 0.2
DQLR | ≤ 0.2
RRPP | ≤ 0.2
RRIT | 0.693
RRID | ≤ 0.2
RRIF | ≤ 0.2
RRPT | 0.761
RRPH | ≤ 0.2
DSHR | ≤ 0.2
CMQS | ≤ 0.2
SCFI | ≤ 0.2
RRNQ | ≤ 0.2
RRSF | ≤ 0.2
RRLC | 0.669
RRLP | ≤ 0.2
RRLH | ≤ 0.2
RRNC | 0.615
RRNF | ≤ 0.2
RRRC | 0.634

Variant | one-hybrid fitness for binding parS DNA
RRRF | ≤ 0.2
RRRQ | ≤ 0.2
RRSM | 0.364
RRSC | 0.596
LYTA | ≤ 0.2
EYRT | ≤ 0.2
PNAE | ≤ 0.2
HFHS | ≤ 0.2
VVVF | ≤ 0.2
PGKV | ≤ 0.2
GQNG | ≤ 0.2
PYHE | ≤ 0.2
FDPI | ≤ 0.2
RFFL | ≤ 0.2
AVTF | ≤ 0.2
CQAV | ≤ 0.2
NQES | ≤ 0.2
RRYC | 0.63
RRDR | ≤ 0.2
DRYC | ≤ 0.2
RRDQ | ≤ 0.2
RRCH | ≤ 0.2
RRCF | ≤ 0.2
RRDC | 0.701

Variant | one-hybrid fitness for binding parS DNA
RRCC | 0.619
NRYC | ≤ 0.2
LWSC | ≤ 0.2
LRPV | ≤ 0.2
PQAG | ≤ 0.2
ETTN | ≤ 0.2
QYKG | ≤ 0.2
CTWT | ≤ 0.2
MGFG | ≤ 0.2
GQDP | ≤ 0.2
EEAD | ≤ 0.2
RRFQ | ≤ 0.2
RRFT | 0.623
RRFK | ≤ 0.2
RRAQ | ≤ 0.2
RRAF | ≤ 0.2
RRAT | 0.562
PVDT | ≤ 0.2
CRAT | ≤ 0.2
RDEQ | ≤ 0.2
RRFR | ≤ 0.2
RRAK | ≤ 0.2
RRAC | 0.597
RRFC | 0.679

Variant | one-hybrid fitness for binding parS DNA
RRAM | 0.271
RRFF | ≤ 0.2
STSS | ≤ 0.2
HRSN | ≤ 0.2
NLCV | ≤ 0.2
TTRK | ≤ 0.2
RAID | ≤ 0.2
RAIS | 0.942
RALS | 1.03
RAPN | ≤ 0.2
RALH | 0.211
RAPP | ≤ 0.2
RAYS | 1.03
RAPS | 0.673
RALN | 0.431
RAIN | 0.301
RAYP | ≤ 0.2
RAYN | 0.445
MHTT | ≤ 0.2
SHEG | ≤ 0.2
FDNL | ≤ 0.2
CPKA | ≤ 0.2
QTHW | ≤ 0.2
PVVK | ≤ 0.2

Variant | one-hybrid fitness for binding parS DNA
LDQC | ≤ 0.2
EKET | ≤ 0.2
RKYY | 0.377
VKMG | ≤ 0.2
GMPS | ≤ 0.2
RARS | 0.908
RAWP | ≤ 0.2
RAIT | 0.682
RAIP | ≤ 0.2
RAWS | 1.05
RARH | ≤ 0.2
RAPT | 0.434
RAWD | ≤ 0.2
RARN | 0.419
GPSP | ≤ 0.2
PSKI | ≤ 0.2
CYMT | ≤ 0.2
DQPL | ≤ 0.2
FLGS | ≤ 0.2
RIYF | 0.265
RIRG | 0.955
RIYK | ≤ 0.2
RIRH | 0.29
RIRN | 0.395

Variant | one-hybrid fitness for binding parS DNA
RIYG | 1.03
PSLL | ≤ 0.2
FVQI | ≤ 0.2
SSST | ≤ 0.2
LRVT | ≤ 0.2
AKQS | ≤ 0.2
WRGT | ≤ 0.2
LTAS | ≤ 0.2
HNMS | ≤ 0.2
RRQM | 0.324
RRQH | ≤ 0.2
RRQS | 0.649
RRQN | 0.614
RRQP | ≤ 0.2
RRQD | ≤ 0.2
DHPT | ≤ 0.2
RGVM | ≤ 0.2
LQKG | ≤ 0.2
QYAK | ≤ 0.2
TQYT | ≤ 0.2
RLFM | 0.369
RLFK | ≤ 0.2
RLAN | 0.442
RLAD | ≤ 0.2

Variant | one-hybrid fitness for binding parS DNA
RLAG | 1.01
RLFG | 0.991
AIYN | ≤ 0.2
WEYM | ≤ 0.2
NPSH | ≤ 0.2
VRSD | ≤ 0.2
RAIV | ≤ 0.2
RPEN | ≤ 0.2
CYEL | ≤ 0.2
HDFT | ≤ 0.2
NCIT | ≤ 0.2
RYID | ≤ 0.2
RYCH | 0.223
RYIP | ≤ 0.2
RYCS | 0.958
RYYS | 0.978
RYQD | ≤ 0.2
RYIS | 0.939
RYYD | ≤ 0.2
RYQH | ≤ 0.2
RYYP | ≤ 0.2
RYCP | ≤ 0.2
RYQS | 0.912
LVWD | ≤ 0.2

Variant | one-hybrid fitness for binding parS DNA
NPHT | ≤ 0.2
PSHS | ≤ 0.2
DITP | ≤ 0.2
NQLR | ≤ 0.2
PVNW | ≤ 0.2
YEPV | ≤ 0.2
CIDV | ≤ 0.2
MSHI | ≤ 0.2
RYSN | 0.384
RYHD | ≤ 0.2
RYHN | 0.421
RYRS | 0.824
RYSS | 0.911
RYSH | ≤ 0.2
RYGS | 0.901
RYHS | 0.921
RYGD | ≤ 0.2
RYGN | 0.408
RYRN | 0.375
RYRD | ≤ 0.2
PQCT | ≤ 0.2
AYIG | ≤ 0.2
HGTM | ≤ 0.2
RYRV | ≤ 0.2

Variant | one-hybrid fitness for binding parS DNA
SHLR | ≤ 0.2
VPHG | ≤ 0.2
KAVS | ≤ 0.2
RYWN | 0.422
RYPC | 0.477
RYPS | 0.635
RYLH | ≤ 0.2
RYPP | ≤ 0.2
RYIY | 0.352
RYWH | ≤ 0.2
RYLD | 0.206
RYLS | 0.986
RYIC | 0.757
RYWS | 0.99
RYPD | ≤ 0.2
PNPL | ≤ 0.2
SDTR | ≤ 0.2
MCER | ≤ 0.2
YVVN | ≤ 0.2
HTHM | ≤ 0.2
APRT | ≤ 0.2
VFSS | ≤ 0.2
NMCG | ≤ 0.2
TSPA | ≤ 0.2

Variant | one-hybrid fitness for binding parS DNA
VQAC | ≤ 0.2
NLYH | ≤ 0.2
RYPT | 0.403
RYIT | 0.628
RYIF | ≤ 0.2
VSVG | ≤ 0.2
ATKL | ≤ 0.2
LWCV | ≤ 0.2
TMIC | ≤ 0.2
RQNA | 0.613
RQDA | 0.546
GTRS | ≤ 0.2
WREM | ≤ 0.2
KDAT | ≤ 0.2
KNTT | ≤ 0.2
RWKF | 0.288
RWVM | 0.27
RWVD | ≤ 0.2
RWVC | 0.544
RWKK | ≤ 0.2
RWKC | 0.896
LFFG | ≤ 0.2
RIFN | 0.438
RIAK | ≤ 0.2

Variant | one-hybrid fitness for binding parS DNA
RIAF | 0.213
RIFC | 0.96
RIAC | 0.973
RIFH | 0.213
HAMK | ≤ 0.2
NSMR | ≤ 0.2
HTHL | ≤ 0.2
RWMM | ≤ 0.2
RWMN | 0.211
RWMG | 0.671
RWMP | ≤ 0.2
RWMH | ≤ 0.2
RWMR | ≤ 0.2
RWMK | ≤ 0.2
RWMQ | ≤ 0.2
RWMT | 0.556
RWMD | ≤ 0.2
RWMC | 0.628
RWMS | 0.788
